For 95 molecules, inhibition results are on record in PubChem BioAssay AID1251 (SRMLSC, 2008).

Out of some 200,000 compounds screened, about 720 (0.36%) were called active. The sample holds actives, similar compounds and a random draw of the others, so the mix is not that of the screen. A number with no mark means an inactive call. No stated cut-off is given here; in the data, active means inhibition above about 30%; inactive means the rest, inconclusive results apart.

The assay can be described thus: inhibitors of arbovirus infection in cells – cell-based, full library, 10K replicate subset, primary screen (AID 1251). The following applies: arbovirus infection cell-based antiviral screen, at 10 µM, stronger effect = higher value.
In the case of `COCC(C)NCc1cc(Br)ccc1OC` (stereo not given), the inhibition is 5.99%.
In the case of `CCOC(=O)c1sc(=S)n(-c2cccc(OC)c2)c1N`, the inhibition is 0.93%.
Then `Cc1cc(C)c(NC(=O)c2oc3ccccc3c2COc2ccccc2)c(C)c1`, with 32.5% (active); and `CCCn1c(N)c(C(=O)CSc2nnc(-c3cccnc3)n2-c2ccc(C)cc2C)c(=O)[nH]c1=O`, with 6.05%.
`C/C(=N\N=C(N)N)c1ccc(Cl)cc1`: the inhibition is -24.2%.
As for `O=C(O)/C=C/c1cn(Cc2ccccc2)nc1-c1cccs1`, the inhibition was 9.79%.
For `CCOC(=O)Cn1c(N)c(C(=O)OC)sc1=S`, the inhibition was 0.02%.
Consider `O=C(Nc1ccn(Cc2ccccc2)n1)c1n[nH]c([N+](=O)[O-])c1Cl`, for which the inhibition is 50.2% (active).
For the molecule `Cc1cc(C)c2nc(SCC(=O)N(C)C3CCS(=O)(=O)C3)cc(C)c2c1` (stereo not given), the inhibition is -6.1%.
The same measure for `COc1ccc(N2C(=O)C(CC(=O)Nc3ccccc3)N(Cc3ccc(OC)c(OC)c3)C2=O)cc1` (stereo not given): 0.98%.
For `CC(=O)Nc1ccc(NC(=O)COc2ccccc2C(=O)Nc2cccc(Cl)c2Cl)cc1`, the inhibition is 33.1% (active).
Regarding `Cc1c(Cl)cccc1NC(=S)NCc1ccc2c(c1)OCO2`, the inhibition was -9.04%.
`COCc1c(C(=O)OCc2c(C)noc2C)oc2ccccc12`: the inhibition was 3.37%.
`CCOc1cc(NC(=S)NCCCN(C)C)c(OCC)cc1NC(=O)C1CC1`: the inhibition is 5.58%.
Then `CCOC(=O)C1=C(C)NC(=S)NC1c1cccs1` (stereo not given), with -5%; and `COc1ccc(CCCc2nnc(SCc3nc4ccccc4c(=O)[nH]3)n2C)cc1`, with 31.9% (active).
The same measure for `Cc1ccc(N2C(=O)C(CC(=O)Nc3cccc(F)c3)N(CCc3ccncc3)C2=O)cc1` (stereo not given): 7.79%; for `O=C(Nc1ccn(Cc2ccc(F)cc2)n1)c1ccncc1`: 3.28%.
For the molecule `O=C(CNCc1ccc(F)cc1)Nc1ccccc1-c1ccccc1`, the inhibition is -16.4%.
For the molecule `CCOc1ccc(Br)cc1S(=O)(=O)Nc1cccc(S(=O)(=O)N(CC)CC)c1`, the inhibition was 2.51%.
On to `CCCCCOc1ccc(CSC2=NCCN2)cc1[N+](=O)[O-]`, for which the inhibition was -7.5%.
`CCn1c(COc2c(C)cccc2C)nnc1SCc1nc2ccccc2c(=O)[nH]1`: the inhibition was 0.34%.
The same measure for `COc1ccccc1N1CCN(C(=O)c2ccc(Cl)c(S(=O)(=O)N3CCCC3)c2)CC1`: 4.9%.
Turning to `CCOC(=O)c1oc2ccccc2c1NC(=O)c1cccs1`, the inhibition is -1.76%.
Turning to `C=CCn1nc(-c2ccccc2)c2c(C)onc2c1=O`, the inhibition was 4.65%.
In the case of `CCN(CC)CCNC(=O)c1ccc(NC(=O)c2c(F)cccc2Cl)cc1`, the inhibition was -4.69%.
`O=C(COC(=O)C12CC3CC(CC(O)(C3)C1)C2)NC12CC3CC(CC(C3)C1)C2`: the inhibition was 5.43%.
Then `CCOc1cc(CNCc2ccccn2)ccc1OCC(=O)NC(C)(C)C`, with -2.89%.
Consider `CN(C)NC(=O)C(NC(=O)c1ccc(N)cc1)C12CC3CC(CC(C3)C1)C2` (stereo not given), for which the inhibition was 5.7%.
`CCCCSc1[nH]c(=O)c(C(=O)OCC)cc1C#N`: the inhibition was 39.8% (active).
The same measure for `COc1cccc(-n2c(SCC(=O)c3c[nH]c4ccccc34)nc3ccccc3c2=O)c1`: 5.13%; for `O=C(CSc1ncn[nH]1)NCc1ccc2c(c1)OCO2`: 2.87%.
The same measure for `CCSc1nnc(NC(=O)c2ccc(C)cc2)s1`: 33.2% (active); for `CCSc1nnc(NC(=O)Cc2ccccc2OC)s1`: 3.03%.
For `CCOc1ncccc1C(=O)N(C)CC(=O)Nc1ccc(F)cc1`, the inhibition is -2.52%.
For the molecule `Cc1cc(=O)[nH]c(SCC(N)=O)c1C#N`, the inhibition was 4.32%.
With `CN(CC(=O)Nc1ccc(S(=O)(=O)N2CCCC2)cc1)Cc1ccc(Cl)c(Cl)c1`, the inhibition is -4.82%.
For the molecule `Cc1ccc(N(CCC(=O)O)S(=O)(=O)c2cccc(C(F)(F)F)c2)cc1`, the inhibition is 5.45%.
In the case of `COc1ccc(CCn2ccc(O)c(Cc3ccc(Cl)cc3Cl)c2=O)cc1OC`, the inhibition was 5.76%.
As to `CCOC(=O)C(=Cc1ccccc1OC)C(=O)OCC`, the inhibition was 1.92%.
The same measure for `COc1ccc(CCNC(=O)/C(C#N)=C2\N=C(NC(=O)c3cccs3)c3ccccc32)cc1`: 1.79%; for `Cc1ccc(C(=O)N/C(=C\c2ccco2)C(=O)N2CCSCC2)cc1C`: 4.17%.
The same measure for `COc1cc(OC)cc(C(=O)OCC(=O)Nc2sccc2C(N)=O)c1`: 4.53%; for `CCOC(=O)c1sc(=S)n2c1[nH]c(=O)c1ccc(C(=O)OC)cc12`: 32.4% (active).
The same measure for `Cc1cc(C(=O)NNC(=O)CCC2CCCCC2)c(C)o1`: -2.2%; for `CCCc1nc(NCc2ccc3c(c2)OCO3)c2nnn(Cc3ccccc3Cl)c2n1`: -16.2%.
For `CC(=O)N1CCN(S(=O)(=O)c2c(F)cc(F)c(Cl)c2F)CC1`, the inhibition is 6.03%.
With `Cc1ccc(N2CCN(C3=NC(=O)/C(=C\c4cccs4)S3)CC2)cc1`, the inhibition is 6.43%.
The same measure for `CCNC(=S)N1CCN(c2ncccn2)CC1`: -0.7%; for `COc1ccc(/C=N/NC(=O)C(C)N(c2ccc(OC)cc2)S(C)(=O)=O)cc1` (stereo not given): -1.77%; for `C/C(CCc1ccccc1)=N\NC(=O)c1ccc(CN2CCOCC2)cc1`: -3.19%.
Then `Cc1nc(Nc2ccc(S(=O)(=O)N3CCCC3)cc2)c2nnn(Cc3ccccc3)c2n1`, with -12.5%.
Take `COc1cc(NS(=O)(=O)c2ccc(NC(=O)c3ccc(S(=O)(=O)N4CCCCC4)cc3)cc2)ncn1`: the inhibition was -0.14%.
`COc1cccc(CNn2cn[nH]c2=S)c1OCc1ccccc1`: the inhibition is -1.17%.
Turning to `N#Cc1ccc(C(=O)Nc2nc(-c3cccs3)c(C(=O)C(F)(F)F)s2)cc1`, the inhibition was 2.83%.
Then `CCOC(=O)c1ccccc1N1C(=O)C2Sc3[nH]c(=O)sc3C(/C=C/c3ccccc3)C2C1=O` (stereo not given), with -0.3%.
Then `COCCn1c(C)cc(C(=O)CSc2nc3ccccc3c(=O)n2C(C)COC)c1C` (stereo not given), with 8.78%; and `O=c1c2c(ncn1Cc1ccccc1)nc1n2CCC1`, with -1.22%.
The same measure for `CC(C)(C)C(=O)NCCCNc1ccc([N+](=O)[O-])cc1`: 1.95%; for `CCCn1c(N)c(C(=O)CSc2nc3ccccc3c(=O)n2-c2ccc(OC)cc2)c(=O)[nH]c1=O`: 30.7% (active); for `O=c1nc(N/N=C/c2ccco2)cn[nH]1`: -4.7%.
Regarding `Cc1ccc(Cl)c(NC(=O)CN2CCN(C=O)CC2)c1`, the inhibition was 5.23%.
In the case of `CC(=O)c1cc(C#N)c(SCC(=O)C(C)(C)C)nc1C`, the inhibition is -12.4%.
On to `NC(=O)CC[C@@H]1NC(=O)[C@@H]2CCCN2C(=O)c2cc([N+](=O)[O-])cc(F)c2NCCC[C@@H](C(N)=O)NC1=O`, for which the inhibition was 8.77%.
With `Cc1cc2ccccc2n1CCC(=O)O`, the inhibition was 4.57%.
The same measure for `O=c1[nH]c(CN2CCOCC2)nc2scc(-c3ccccc3)c12`: 5.07%; for `CC(=O)c1sc(NC(=O)c2ccc(C)cc2)nc1C`: -4.42%.
In the case of `CCc1ccc(/C=C2\SC(N3CCOCC3)=NC2=O)cc1`, the inhibition is -6.68%.
Regarding `CCC(C)NCCOCCOc1ccc(Br)cc1C` (stereo not given), the inhibition was -28.9%.
In the case of `CCOC(=O)N1CCN(C(=O)Cn2cnc3ccccc3c2=O)CC1`, the inhibition was 4.88%.
Take `CCn1c(CSCc2c(Cl)cccc2Cl)n[nH]c1=S`: the inhibition was 10.9%.
For the molecule `CCN(C(=O)COC(=O)c1cc(S(=O)(=O)N2CCc3ccccc32)ccc1OC)C1CCS(=O)(=O)C1` (stereo not given), the inhibition is 7.54%.
As to `COc1ccccc1C(=O)Nn1c(-c2cccs2)nc2ccccc2c1=O`, the inhibition is -3.21%.
The same measure for `CC(=O)NC(NC(=S)Nc1c(C)n(C)n(-c2ccccc2)c1=O)C(Cl)(Cl)Cl` (stereo not given): 7.15%; for `CNCC(O)CN1CCN(c2ccccc2OC)CC1` (stereo not given): 3.01%.
`Cc1nc(Nc2ccc3c(c2)OCCO3)c2nnn(Cc3ccccc3Cl)c2n1`: the inhibition was 51.5% (active).
Regarding `O=C(c1ccncc1)N1CCN(c2ccc3ccccc3n2)CC1`, the inhibition was 5.37%.
Consider `O=C(CN(CC1CCCO1)C(=O)CNS(=O)(=O)c1ccc(F)cc1)NCc1ccco1` (stereo not given), for which the inhibition is 2.42%.
`Cc1ccc2nsnc2c1S(=O)(=O)N1CCCC1C(=O)O` (stereo not given): the inhibition was 1.07%.
The same measure for `COc1cc(NC(=O)COc2ccccc2Cl)ccc1NC(=O)C(C)C`: -3.4%; for `COC(=O)c1ccc(NC(=O)c2cc(Cl)ccc2OC)cc1`: -17.6%; for `O=C(Nc1ccn(Cc2ccccc2)n1)c1cccc(F)c1`: -18.6%.
Regarding `O=C(c1ccc2ccccc2n1)N1CCN(c2ccccc2Cl)CC1`, the inhibition was 36% (active).
The same measure for `COc1ccccc1N1CCN(CCCCOc2ccc(F)cc2)CC1`: 13.4%; for `O=C(COc1ccccc1Cl)Nc1ccc(C(=O)c2ccc(C(=O)O)cc2)cc1`: 1.44%.
With `COc1ccccc1N1CCN(C(=O)c2cc(-c3ccc(Cl)c(Cl)c3)on2)CC1`, the inhibition was 2.74%.
Consider `COc1ccc2c(c1)CCC/C2=N\OC(=O)c1ccccc1F`, for which the inhibition is -1.6%.
As for `CN(C)c1ccc(C(CC(=O)O)C(=O)O)cc1` (stereo not given), the inhibition is 2.46%.
As to `CCn1c(Cc2ccccc2)nnc1SCc1nc2ccccc2c(=O)[nH]1`, the inhibition is 5.28%.
As for `CCCCCC(=O)NC(=S)NNC(=O)c1ccc([N+](=O)[O-])cc1`, the inhibition is -18%.
On to `CSc1ccccc1NC(=O)CN(C)CC(=O)Nc1ccc(Cl)cc1[N+](=O)[O-]`, for which the inhibition was 9.71%.
For `O=C(C1=C[C@H](C2CC2)C[C@H](OCc2ccc(CO)cc2)O1)N1CCN(Cc2ccccc2)CC1`, the inhibition was 4.26%.
The same measure for `Cc1ccc(-c2cc(C(F)(F)F)n3ncc(C(=O)N4CCCCC4c4cccnc4)c3n2)cc1` (stereo not given): -9.25%; for `COc1ccccc1N1CCN(Cc2ccc(OC)c3ccccc23)CC1`: 31.9% (active); for `COc1ccc2cc(CCl)c(Cl)nc2c1`: -7.11%.

In general, inhibition refers to the relative decrease from the control value, in per cent.
